Results from PubChem BioAssay (EPA / NIEHS).
“And” between values parts separate entries of the source, which are not always exact repeats. Identical values can stand only once. Some compounds were tested as several samples or in several runs, with calls that do not always agree. The source made the active and inactive calls. Rule for the calls: active = hit-call score of the fitted dose curve at least 0.9, where 1 is the maximum; inactive = score below 0.9.

Read-out: Matrix Metallopeptidase 1 (MMP1), MMP1 (gene 4312)
Test: BSK_BE3C_MMP1: BioMAP Diversity Plus: BE3C Assay for Matrix Metallopeptidase 1 (MMP1) Biomarker Activity (AID 2283024)
Settings: primary human bronchial epithelial cells; actives raise or lower the signal
Procedure: BSK_BE3C is a cell-based, multiplexed-readout assay that uses bronchial epithelial cell, a human lung primary cell, with measurements taken at 24 hours after chemical dosing in a 96-well plate.BSK_BE3C_MMP1 is an assay component measured in the BSK_BE3C assay. It measures MMP-1 antibody related to regulation of gene expression using ELISA technology.Data from the assay component BSK_BE3C_MMP1 was analyzed into 1 assay endpoint. This assay endpoint, BSK_BE3C_MMP1, was analyzed with bidirectional fitting relative to DMSO as the negative control and baseline of activity. Using a type of binding reporter, gain or loss-of-signal activity can be used to understand changes in the signaling as they relate to the gene MMP1. Furthermore, this assay endpoint can be referred to as a primary readout, because this assay has produced multiple assay endpoints where this one serves a signaling function. To generalize the intended target to other relatable targets, this assay endpoint is annotated to the protease intended target family, where the subfamily is matrix metalloproteinase.
The levels of cell surface (or secreted, indicated by the prefix "s") biomarker endpoints were measured by ELISA. Overt cytotoxicity to cells in confluent adherent cultures (all systems other than the BT system) was assessed by measuring total protein levels using sulforhodamine B (SRB) staining in parallel cultures at the time of biomarker measurements, indicated as SRB endpoints. For proliferation assays for adherent cell types, individual cell types are cultured at sub-confluence and relative cell numbers quantified by SRB staining at time points optimized for each system (48 h: 3C and CASM3C systems; 72 h: BT and HDF3CGF systems; 96 h: SAg system). SRB was performed by staining cells with 0.1% SRB after fixation with 10% TCA and reading wells at 560 nm.Viability and proliferation of PBMC (T cells) was quantified by Alamar Blue reduction for the SAg and BT systems. For PBMC viability (referred to as PBMC Cytotoxicity within the assay endpoint names), cells were plated (75,000/well in a 96-well plate) and then chemical samples added for 1 h before addition of activators, SEB and TSST-1 (20 ng/mL final concentration each). Cells were incubated for 90 h. Then, Alamar Blue (20 uL/well) (Invitrogen, Cat DAL1100) was added for 6 h, and the plates were read with a fluorescence microplate reader at 546/580 nm (excitation/emission). For PBMC proliferation, cells were plated and activated as above but incubated for only 16 h prior to addition of Alamar Blue. Plates were read after 6 h.

Compound	outcome	AC50
CC=C(C)C=CC=C(C)C	inactive	–
COC(OC)(C(=O)c1ccccc1)c1ccccc1	inactive	–
C[N+](C)(C)CCCNS(=O)(=O)C(F)(F)C(F)(F)C(F)(F)C(F)(F)C(F)(F)C(F)(F)C(F)(F)C(F)(F)F	inactive	19600 nM (active)
Clc1cc(Cl)c(Cl)c(Cl)c1Cl	inactive	–
CCCCCCCO	inactive	–
Nc1ccc(C(=O)O)cc1	inactive	–
Oc1ccccc1Cc1ccccc1O	inactive	–
CCCCC1C(=O)N(c2ccccc2)N(c2ccccc2)C1=O	inactive	–
COc1ccc(C(=O)c2ccccc2)c(O)c1	inactive	–
C=CC(=O)OCCCCCCCC(C)C	inactive	–
C=CCCCCCCCCC=O	inactive	–
CC(c1cc(C(C)(C)C)cc(C(C)(C)C)c1O)c1cc(C(C)(C)C)cc(C(C)(C)C)c1O	inactive	–
CC=C(C)C(C)=O	–	419 nM (active)
CC(C)CCCCCOC(=O)CS	inactive	–
Nc1nc(N)nc(-c2ccccc2)n1	inactive	–
CCC1(C)C(=O)N(Cl)C(=O)N1Cl (stereo not given)	inactive	–
O=C1CCCCCCCCCCC1	inactive	–
c1ccc2sc(SSN3CCOCC3)nc2c1	inactive	–
c1ccc2c(c1)[nH]c1ccccc12	inactive	126 nM (active)

Compound	outcome	AC50
C=C(C)C(=O)OCCCCCCCCCCCC	inactive	–
CC1(C)CC(O)CC(C)(C)N1[O]	inactive	–
CCOC(=O)/C=C\C(=O)OCC	inactive	–
CC1=CC=C(C(C)C)CC1	inactive	–
CCNc1nc(NC(C)(C)C)nc(OC)n1	inactive	–
CCCCCCC=O	inactive	–
CCCCCCCCCCCC(=O)N(C)CC(=O)O	–	8.01 µM (active) and 15.5 µM (active)
CCc1cccc(C)c1N(C(=O)CS(=O)(=O)O)C(C)COC (stereo not given)	inactive	–
CC(C)C(=O)OCCc1ccccc1	inactive	–
c1ccc(Nc2cccc3ccccc23)cc1	–	8.87 µM (active) and 4.89 µM (active)
CCOC(=O)C1=NN(c2ccc(Cl)cc2Cl)C(C)(C(=O)OCC)C1 (stereo not given)	inactive	–
Cc1ccc([N+](=O)[O-])cc1N	inactive	–
CCOC(=O)C1=NOC(c2ccccc2)(c2ccccc2)C1	inactive	–
CCCCCCCCCCCC(C)=O	–	16 nM (active)
CCN1CN(CC)CN(CC)C1	–	112 nM (active)
CCCC(C)C(=O)OCC (stereo not given)	inactive	–
O=C(Cl)c1c(Cl)c(Cl)c(C(=O)Cl)c(Cl)c1Cl	inactive	–
C=CC(=O)OCCCCCCOC(=O)C=C	inactive	–
C1CNCCN1	inactive	–
